Compound activity from PubChem.
Rows were chosen to be rich in hits. Some 32% of all compounds tested hit in one or more screens of this group.
PostGolgi ctrl = growth of the yeast control strain, post-Golgi counter-screen; AID 738; actives 5% (n = 98,000); efflux-deficient yeast background strain, growth absorbance A615, 16 h; inhibition, % at 10 µM
CYP2C19 inh = blocks human cytochrome P450 2C19; P33261; AID 778; actives 21% (n = 96,000); inhibition, % at 5 µM; CYP2C19 Supersomes, luciferin-H EGE luminescence, 30 min;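 active = CYP2C19 inhibition above a set limit at 5 µM in the primary screen, cut at about 50% in these data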;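 note: plate controls were negative control wells for no effect and 2.5 mM tranylcypromine positive control for full effect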
CYP2C19 activ = cytochrome P450 2C19 (human) activation; AID 1025; activation factor at 5 µM; recombinant CYP2C19, luciferin-H EGE luminescence; hits give high values; 0 = fully inhibited enzyme, 1 = untreated enzyme; P33261; 96,000 tested, under 10 active;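 active = activation factor of at least 2 at 5 µM in the primary screen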;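 note: 0 = wells with 2.5 mM tranylcypromine and 1 = vehicle-only wells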
CYP2C9 inh = human CYP2C9 inhibition; P11712; CYP2C9 Supersomes, luciferin-H conversion, luminescence; inhibition, % at 5 µM; actives 20% (n = 96,000); AID 777;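 active = blocking of liver enzyme CYP2C9 beyond about 50% at 5 µM, limit read from the data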
Target sequence (P11712 whole entry, looked up): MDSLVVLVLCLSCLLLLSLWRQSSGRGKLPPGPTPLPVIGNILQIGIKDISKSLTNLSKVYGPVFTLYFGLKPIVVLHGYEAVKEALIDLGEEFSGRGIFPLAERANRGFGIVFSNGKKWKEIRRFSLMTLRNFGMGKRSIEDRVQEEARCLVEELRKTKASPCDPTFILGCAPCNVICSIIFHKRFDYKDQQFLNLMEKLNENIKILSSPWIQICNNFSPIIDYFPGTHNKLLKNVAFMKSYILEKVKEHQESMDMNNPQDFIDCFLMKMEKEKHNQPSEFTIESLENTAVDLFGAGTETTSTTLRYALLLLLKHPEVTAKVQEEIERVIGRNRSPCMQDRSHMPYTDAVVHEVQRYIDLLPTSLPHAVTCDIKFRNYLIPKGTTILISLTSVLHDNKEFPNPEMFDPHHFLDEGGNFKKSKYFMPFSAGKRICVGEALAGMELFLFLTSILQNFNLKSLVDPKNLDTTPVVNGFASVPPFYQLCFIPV
CYP2C9 act = activators of human CYP2C9. P11712. recombinant CYP2C9, luciferin-H conversion, luminescence; hits give high values; factor 1 = untreated enzyme, 0 = blocked. activation factor at 5 µM. actives 1.4% (n = 96,000);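 active = activation factor of 2 or more for CYP2C9 at a 5 µM dose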;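 note: 0 = sulfaphenazole-blocked wells and 1 = vehicle-only wells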
PostGolgi yeast = growth inhibition of a yeast mutant, post-Golgi transport screen | post-Golgi transport phenotypic cell assay | inhibition, % at 10 µM | actives 0.9% (n = 98,000) | AID 739;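 note: yeast cells grown in 1536-well plates; yeast grown about 18 h at 30C before absorbance read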
* = called active by the depositor; x = no result given. Cut-off read from the data, not from the text of the source, unless noted: active = inhibition above about 30%; inactive = the rest.

SMILES | PostGolgi ctrl | CYP2C19 inh | CYP2C19 activ | CYP2C9 inh | CYP2C9 act | PostGolgi yeast
CCOC(=O)C1=C(C)NC(=O)NC1c1ccc(OC)c(CN2CCOCC2)c1 (configuration not stated) | -2 | 15 | 0.9 | 14 | 0.9 | -4
COc1cccc(-n2c(SCC(N)=O)nnc2-c2ccncc2)c1 | 4 | 26 | 0.7 | -4 | 1 | 5
CC(C)OC(=O)c1nnc(Cc2ccc(F)cc2)o1 | -4 | 89* | 0.1 | 2 | 1 | -1
Cc1cccc(C)c1N1CCN(C(=O)Nc2ccc3c(c2)OCCO3)CC1 | 1 | 16 | 0.8 | 3 | 1 | 5
Cn1c(CSc2ncccn2)nnc1SCC(=O)N1CCCc2ccccc21 | 20 | 0 | 1 | -23 | 1.2 | 0
O=C(NCCC1=CCCCC1)C1CCCN(S(=O)(=O)c2cnc[nH]2)C1 (configuration not stated) | 3 | 96* | 0 | 66* | 0.3 | -18
Cc1ccc(C(=O)O/N=C\c2ccc(N3CCCCC3)c([N+](=O)[O-])c2)cc1 | -3 | 43 | 0.6 | 61* | 0.4 | -9
Cc1ccc(C)c(/C(O)=C2\C(=O)C(=O)N(Cc3cccnc3)C2c2cccnc2)c1 (configuration not stated) | 11 | 1 | 1 | 51* | 0.5 | 2
N#Cc1c(NC(=O)COC(=O)c2ccc(F)cc2)sc2c1CCC2 | 37* | 1 | 1 | 15 | 0.8 | -1
Cc1ccc(C)c(S(=O)(=O)NCc2cccnc2)c1 | 3 | x | x | x | x | 1
CCOC(=O)c1sc(N)c(C(=O)OCC)c1COC(=O)C1CC(=O)N(Cc2ccco2)C1 (configuration not stated) | 4 | 91* | 0.1 | 98* | 0 | 18
Cc1ccc(C)c(-c2nc3cc(N)ccc3o2)c1 | 3 | 28 | 0.7 | 17 | 0.8 | 13
COc1ccc(OC)c(S(=O)(=O)Nc2ccccc2C(F)(F)F)c1 | 11 | x | x | x | x | -4
Cc1ccc(-c2cc(-c3ccccc3Cl)c(C#N)c(N)n2)o1 | 8 | 92* | 0.1 | 82* | 0.2 | 0
C=CCn1c(=NC(=O)C2CCCCC2)sc2cc(NC(C)=O)ccc21 | 14 | 15 | 0.8 | 68* | 0.3 | -7
COc1cccc(-c2csc(N3CCN(C(=S)Nc4ccccc4Cl)CC3)n2)c1 | 24 | 73* | 0.3 | 64* | 0.4 | 6
O=C(CSc1nccc(-c2ccc(Br)cc2)n1)NCCc1ccccc1 | 11 | 62* | 0.4 | 47 | 0.5 | 29
Cc1nc(CC(=O)c2ccc(O)cc2O)cs1 | -7 | 23 | 0.8 | 25 | 0.8 | 4
COc1ccc(C2c3c(ncn(CCN4CCOCC4)c3=N)Oc3ccc4ccccc4c32)cc1 (configuration not stated) | 16 | 50* | 0.5 | 56* | 0.4 | -4
CS(=O)(=O)c1nc(-c2ccccc2)cc(-c2ccccc2)c1C#N | 54* | 7 | 0.9 | 22 | 0.8 | 2
COc1cccc(-c2nn(C)c3sc(C(=O)N4CCN(c5ccccn5)CC4)cc23)c1 | 16 | 42 | 0.6 | 80* | 0.2 | 11
CC(=O)C1=C(C)NC(SCC(=O)c2ccc(Cl)cc2Cl)=C(C#N)C1c1ccco1 (configuration not stated) | 34* | 100* | 0 | 100* | 0 | 6
O=C(Nc1ccc(O)c(-c2nc3ccccc3o2)c1)C1(c2ccccc2)CCCC1 | 10 | 24 | 0.8 | 87* | 0.1 | 2
Cc1ccc(S(=O)(=O)NC(=O)NCc2ccccc2)cc1 | 1 | -4 | 1 | 3 | 1 | 7
COc1ccc(N2CCN(C(=O)CSc3ccccc3)CC2)cc1 | 13 | 4 | 1 | 11 | 0.9 | -12
SMILES | PostGolgi ctrl | CYP2C19 inh | CYP2C19 activ | CYP2C9 inh | CYP2C9 act | PostGolgi yeast
CC(=O)Nc1cccc(NC(=O)C2CCCN2C(=O)Nc2ccccc2C)c1 (configuration not stated) | 8 | 6 | 0.9 | 9 | 0.9 | -19
O=C(NCc1cccnc1)c1ccc(COc2cccc3ccccc23)o1 | 18 | 53* | 0.5 | 2 | 1 | 2
CC(OC(=O)CN(C)S(=O)(=O)c1ccc(Cl)cc1)C(=O)Nc1ncc(Cl)cc1Cl (configuration not stated) | 5 | 18 | 0.8 | 5 | 1 | 9
Cc1c(NC(=O)C2CCN(S(=O)(=O)c3ccc(Cl)cc3)CC2)c(=O)n(-c2ccccc2)n1C | 11 | -7 | 1.1 | 26 | 0.7 | 1
CC(C(=O)Nc1ccc(C(=O)O)cc1)N1C(=O)c2ccccc2C1=O (configuration not stated) | -7 | -4 | 1 | 10 | 0.9 | 10
Cc1noc(C)c1S(=O)(=O)N1CCC(C(=O)Nc2ccc(OC(F)(F)F)cc2)CC1 | 11 | -16 | 1.2 | -8 | 1.1 | -4
Cn1c(=O)c2c(nc(N3CCCCCC3)n2CCSc2nc3ccccc3o2)n(C)c1=O | 24 | 32 | 0.7 | 43 | 0.6 | 2
CCOc1ccc(N2C(=O)CC(NCc3ccc(F)cc3)C2=O)cc1 (configuration not stated) | 2 | 16 | 0.8 | 15 | 0.9 | 12
CCOc1ccc(NC(=O)COC(=O)c2cccnc2)cc1 | 0 | 13 | 0.9 | 16 | 0.8 | -5
O=C(c1ccccc1S(=O)(=O)NCC(O)COc1ccc([N+](=O)[O-])cc1)N1CCCCC1 (configuration not stated) | 7 | 11 | 0.9 | 10 | 0.9 | -8
CC(=O)Nc1c2c(nn1-c1cccc(Cl)c1)CS(=O)C2 (configuration not stated) | 2 | -4 | 1 | -8 | 1.1 | 1
Cc1cccc(NC(=O)CCOc2ccccc2)c1 | -5 | 49 | 0.5 | -47 | 1.5 | -1
CC1CCc2cc(F)ccc2N1C(=O)c1ccc2c(c1)OCO2 (configuration not stated) | 7 | 62* | 0.4 | 26 | 0.7 | 0
CC(=O)N1CCN(S(=O)(=O)c2ccc(S(=O)(=O)NC3CC3)cc2)CC1 | -4 | -5 | 1.1 | -3 | 1 | -2
O=C(Nc1nnc(COc2ccc(Cl)cc2)s1)c1ccc([N+](=O)[O-])cc1 | 2 | -14 | 1.1 | -2 | 1 | 22
Cc1ccccc1-n1c(C)nc2ccccc21 | 2 | 82* | 0.2 | 54* | 0.5 | -5
COC(=O)CN(c1ccc2c(c1)OCO2)S(C)(=O)=O | 7 | 46 | 0.5 | 12 | 0.9 | 4
O=S1(=O)CCN2C(c3ccc4c(c3)CCCC4)=CSC2=N1 | 12 | -3 | 1 | 10 | 0.9 | 16
Cc1nn(Cc2ccc(C(=O)N3c4ccc(F)cc4CCC3C)o2)c(C)c1Br (configuration not stated) | 29 | 87* | 0.1 | 48 | 0.5 | 3
O=C(Nc1cccn(Cc2c(Cl)cccc2Cl)c1=O)c1ccc(Cl)cc1Cl | 19 | 65* | 0.3 | 56* | 0.4 | 12
COC(=O)c1ccc(Cn2nc(C(F)(F)F)cc2C)cc1 | 15 | 69* | 0.3 | 27 | 0.7 | 9
